Data: the supplement of paper PMC10849652
The full data set covers some 7,900 targets. This sample favours those with a hit. About 0.6% of all pairs of compound and target were hits.

What was measured:
Test in all cases: log2 fold change, soluble protein after heating vs DMSO (PISA); higher = thermal stabilisation; K562 cells, 10 uM, 30 min; active = over 0.2 and 3.5 SD of the protein, either way, in both replicates (recomputed)
[1] = compound: CS(=O)(=O)c1ccc(-c2cnc(N)c(C(=O)Nc3ccccc3)n2)cc1
Procedure, shortened: (§1)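 K562 cells at 2×10^6 cells/mL were treated with 10 μM compound for 30 min. Aliquots were heated for 3 min across 48°C-58°C, pooled, and extracted in PBS with 0.5% NP-40 at 4°C; soluble protein was the supernatant after 21,000xg for 90 min. Soluble protein was quantified by TMTpro 16plex LC-MS/MS with channel sums equalised, and reported as log2 fold change in thermal stability against DMSO controls, with values from duplicates.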

[2] = compound: C[C@@H](Oc1cc(-c2cnn(C3CCNCC3)c2)cnc1N)c1c(Cl)ccc(F)c1Cl [crizotinib]
Procedure, shortened: as §1

[3] = compound: C[C@@H]1COCCN1C2=NC(=NC(=C2)C3(CC3)S(=O)(=O)C)C4=C5C=CNC5=CC=C4
Procedure, shortened: as §1

[4] = compound: C[C@H](C1=CC=C(C=C1)C(=O)NC2=C3C=CNC3=NC=C2)N
Procedure, shortened: as §1

[5] = compound: C[C@H](Nc1ncnc2nc[nH]c12)c1cc2cccc(Cl)c2c(=O)n1-c1ccccc1 [duvelisib]
Procedure, shortened: as §1

[6] = compound: Cc1cc(Nc2cc(CN3CCOCC3)c3nc(C)c(Cc4ccc(Cl)cc4F)n3n2)n[nH]1 [gandotinib]
Procedure, shortened: as §1

[7] = compound: Cc1cc(Nc2cc(N3CCN(C)CC3)nc(Sc3ccc(NC(=O)C4CC4)cc3)n2)n[nH]1 [tozasertib]
Procedure, shortened: as §1

[8] = compound: Cc1cc(SCc2sc(-c3ccc(C(F)(F)F)cc3)nc2C)ccc1OCC(=O)O
Procedure, shortened: as §1

[9] = compound: Cc1ccc(-n2nc(C(C)(C)C)cc2NC(=O)Nc2ccc(OCCN3CCOCC3)c3ccccc23)cc1 [doramapimod]
Procedure, shortened: as §1

[10] = compound: Cc1ccc(C(=O)N(CCCN)[C@@H](c2nc3cc(Cl)ccc3c(=O)n2Cc2ccccc2)C(C)C)cc1 [ispinesib]
Procedure, shortened: as §1

[11] = compound: Cc1ccc(NC(=O)c2ccc(CN3CC[C@H](N(C)C)C3)c(C(F)(F)F)c2)cc1Nc1nccc(-c2cncnc2)n1 [bafetinib]
Procedure, shortened: as §1

[12] = compound: Cc1cccc(CC(=O)N2CCc3c2ccc(-c2cn(C)c4ncnc(N)c24)c3F)n1
Procedure, shortened: as §1

[13] = compound: Cc1cn(-c2cc(NC(=O)c3ccc(C)c(Nc4nccc(-c5cccnc5)n4)c3)cc(C(F)(F)F)c2)cn1 [nilotinib]
Procedure, shortened: as §1

[14] = compound: Cc1nc(Nc2n[nH]c3c2CN(C(=O)N[C@H](CN(C)C)c2ccccc2)C3(C)C)c2sccc2n1
Procedure, shortened: as §1

[15] = compound: Cc1nc(Nc2ncc(C(=O)Nc3c(C)cccc3Cl)s2)cc(N2CCN(CCO)CC2)n1 [dasatinib]
Procedure, shortened: as §1

[16] = compound: Cc1ncc(-c2ccnc(Nc3ccc(S(C)(=O)=O)cc3)n2)n1C(C)C
Procedure, shortened: as §1

[17] = compound: Cn1cc(-c2ccc3c(c2)CCN3C(=O)Cc2cccc(C(F)(F)F)c2)c2c(N)ncnc21
Procedure, shortened: as §1

[18] = compound: Cn1cc(-c2ccc3nnc(C(F)(F)c4ccc5ncccc5c4)n3n2)cn1
Procedure, shortened: as §1

[19] = compound: Cn1cncc1[C@@](N)(c1ccc(Cl)cc1)c1ccc2c(c1)c(-c1cccc(Cl)c1)cc(=O)n2C [tipifarnib]
Procedure, shortened: as §1

[20] = compound: FC(F)(F)c1ccc(/C=C/c2nc(COc3ccc(CCCCn4ccnn4)cc3)co2)cc1 [mubritinib]
Procedure, shortened: as §1

Measured: log2 fold change

COX15 (UniProt Q7KZN9)
Chain of UniProt Q7KZN9 (Q7KZN9 whole entry, looked up): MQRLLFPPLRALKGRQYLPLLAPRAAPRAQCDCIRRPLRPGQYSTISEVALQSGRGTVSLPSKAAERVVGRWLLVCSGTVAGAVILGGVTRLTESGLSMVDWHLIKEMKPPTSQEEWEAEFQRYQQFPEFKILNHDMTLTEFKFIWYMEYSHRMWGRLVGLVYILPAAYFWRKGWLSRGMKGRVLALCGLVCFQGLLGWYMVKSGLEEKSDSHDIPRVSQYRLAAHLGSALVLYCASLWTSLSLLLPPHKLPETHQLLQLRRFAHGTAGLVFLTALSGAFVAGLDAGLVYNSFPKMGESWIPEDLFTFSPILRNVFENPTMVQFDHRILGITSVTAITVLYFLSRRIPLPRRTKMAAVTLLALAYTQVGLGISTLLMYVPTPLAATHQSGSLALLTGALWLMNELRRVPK
inactive: [1] -0.008 | [2] -0.015 | [3] 0.041 | [4] 0.006 | [5] 0.035 | [6] -0.07 | [7] -0.029 | [8] -0.033 | [9] -0.023 | [10] -0.016 | [11] 0.09 | [12] -0.02 | [13] -0.013 | [14] 0.02 | [15] 0.078 | [16] -0.034 | [17] 0.008 | [18] -0.023 | [19] 0.046 | [20] 0.038

CBS (UniProt P35520)
Chain of UniProt P35520 (P35520 whole entry, looked up): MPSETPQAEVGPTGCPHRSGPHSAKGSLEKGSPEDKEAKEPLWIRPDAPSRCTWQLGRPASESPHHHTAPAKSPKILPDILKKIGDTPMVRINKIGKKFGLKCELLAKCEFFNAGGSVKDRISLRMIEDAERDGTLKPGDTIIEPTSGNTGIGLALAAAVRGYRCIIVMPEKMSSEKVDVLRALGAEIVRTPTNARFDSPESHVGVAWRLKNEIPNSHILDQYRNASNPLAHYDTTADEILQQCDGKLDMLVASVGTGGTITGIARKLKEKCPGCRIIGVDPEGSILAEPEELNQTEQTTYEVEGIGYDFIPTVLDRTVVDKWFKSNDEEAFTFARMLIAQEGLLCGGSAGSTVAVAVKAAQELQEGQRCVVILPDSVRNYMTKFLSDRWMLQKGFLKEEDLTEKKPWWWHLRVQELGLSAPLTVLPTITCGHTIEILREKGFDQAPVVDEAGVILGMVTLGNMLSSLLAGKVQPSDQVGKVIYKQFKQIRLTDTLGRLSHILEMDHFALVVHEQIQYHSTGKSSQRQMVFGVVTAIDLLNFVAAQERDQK
inactive: [1] -0.024 | [2] 0.044 | [3] 0.023 | [4] -0.054 | [5] 0.027 | [6] -0.033 | [7] -0.032 | [8] -0.031 | [9] -0.076 | [10] -0.019 | [11] -0.031 | [12] -0.029 | [13] 0.025 | [14] -0.012 | [15] 0.018 | [16] -0.003 | [17] 0.079 | [18] 0.035 | [19] -0.023 | [20] 0.056

CLPP (UniProt Q16740)
Chain of UniProt Q16740 (Q16740 whole entry, looked up): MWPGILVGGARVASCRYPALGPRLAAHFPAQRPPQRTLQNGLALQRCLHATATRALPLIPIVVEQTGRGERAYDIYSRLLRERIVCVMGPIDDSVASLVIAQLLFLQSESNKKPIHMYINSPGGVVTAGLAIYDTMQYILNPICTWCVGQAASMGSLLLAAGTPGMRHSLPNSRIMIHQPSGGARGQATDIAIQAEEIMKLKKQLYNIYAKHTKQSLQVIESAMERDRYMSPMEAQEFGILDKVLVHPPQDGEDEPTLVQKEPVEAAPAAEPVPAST
active: [2] 0.348
inactive: [1] 0.05 | [3] 0.058 | [4] -0.025 | [5] 0.006 | [6] 0.008 | [7] -0.02 | [8] 0.017 | [9] 0.003 | [10] 0.105 | [11] 0.025 | [12] -0.045 | [13] 0.022 | [14] 0.005 | [15] 0.063 | [16] -0.016 | [17] 0.115 | [18] 0.02 | [19] 0.003 | [20] 0.004

CDC37L1 (UniProt Q7L3B6)
Chain of UniProt Q7L3B6 (Q7L3B6 whole entry, looked up): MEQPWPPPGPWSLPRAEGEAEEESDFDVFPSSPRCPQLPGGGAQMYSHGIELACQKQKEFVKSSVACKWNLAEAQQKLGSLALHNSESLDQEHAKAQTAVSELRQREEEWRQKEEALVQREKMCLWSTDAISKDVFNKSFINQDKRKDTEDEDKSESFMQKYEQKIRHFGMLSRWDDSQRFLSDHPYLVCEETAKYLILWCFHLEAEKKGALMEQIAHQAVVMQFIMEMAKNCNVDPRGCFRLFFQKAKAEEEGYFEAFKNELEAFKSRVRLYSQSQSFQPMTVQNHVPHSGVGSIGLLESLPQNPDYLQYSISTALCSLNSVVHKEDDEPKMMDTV
inactive: [1] 0.007 | [2] 0.036 | [3] 0.148 | [4] -0.013 | [5] -0.039 | [6] -0.091 | [7] -0.093 | [8] 0.117 | [9] -0.036 | [10] 0.005 | [11] -0.215 | [12] 0.027 | [13] -0.026 | [14] -0.167 | [15] -0.088 | [16] 0.022 | [17] 0.018 | [18] 0.121 | [19] 0.034 | [20] 0.172

COX17 (UniProt Q14061)
Chain of UniProt Q14061 (Q14061 whole entry, looked up): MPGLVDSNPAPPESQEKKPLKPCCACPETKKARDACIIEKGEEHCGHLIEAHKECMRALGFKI
inactive: [1] 0.026 | [2] 0.164 | [3] 0.206 | [4] -0.072 | [5] 0.256 | [6] -0.11 | [7] 0.005 | [8] -0.021 | [9] -0.037 | [10] 0.137 | [12] 0.078 | [13] -0.091 | [14] -0.051 | [15] 0.016 | [16] -0.162 | [17] 0.206 | [18] -0.034 | [20] 0.038

CLTB (UniProt P09497)
Chain of UniProt P09497 (P09497 whole entry, looked up): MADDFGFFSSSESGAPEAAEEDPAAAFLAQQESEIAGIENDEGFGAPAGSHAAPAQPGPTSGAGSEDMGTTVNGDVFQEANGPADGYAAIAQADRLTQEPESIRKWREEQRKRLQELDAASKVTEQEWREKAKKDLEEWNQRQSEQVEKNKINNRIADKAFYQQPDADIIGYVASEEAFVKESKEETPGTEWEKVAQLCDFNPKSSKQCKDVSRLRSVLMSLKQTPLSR
inactive: [1] -0.058 | [2] 0.007 | [3] -0.004 | [4] -0.047 | [5] -0.035 | [6] 0.026 | [7] -0.011 | [8] -0.056 | [9] -0.012 | [10] 0.085 | [11] 0.095 | [12] 0.002 | [13] 0.077 | [14] 0.024 | [15] 0.081 | [16] 0.005 | [17] -0.02 | [18] -0.019 | [19] -0.006 | [20] -0.016

CLPX (UniProt O76031)
Chain of UniProt O76031 (O76031 whole entry, looked up): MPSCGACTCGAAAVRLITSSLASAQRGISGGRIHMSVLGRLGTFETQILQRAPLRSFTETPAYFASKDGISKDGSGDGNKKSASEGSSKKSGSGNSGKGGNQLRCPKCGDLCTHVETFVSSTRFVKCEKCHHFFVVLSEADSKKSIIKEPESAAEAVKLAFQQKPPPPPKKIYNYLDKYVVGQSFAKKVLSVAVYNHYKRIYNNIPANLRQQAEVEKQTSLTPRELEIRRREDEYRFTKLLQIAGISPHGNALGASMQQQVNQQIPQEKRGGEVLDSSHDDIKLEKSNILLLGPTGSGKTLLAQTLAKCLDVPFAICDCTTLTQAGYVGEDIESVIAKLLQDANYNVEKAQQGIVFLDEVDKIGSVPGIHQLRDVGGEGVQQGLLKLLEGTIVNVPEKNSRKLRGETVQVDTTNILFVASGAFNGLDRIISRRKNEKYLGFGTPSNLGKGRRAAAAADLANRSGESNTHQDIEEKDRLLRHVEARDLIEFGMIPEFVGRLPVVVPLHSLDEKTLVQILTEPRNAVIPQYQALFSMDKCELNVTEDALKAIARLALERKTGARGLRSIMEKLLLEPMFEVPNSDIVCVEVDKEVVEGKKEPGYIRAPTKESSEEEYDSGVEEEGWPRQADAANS
active: [2] 0.291
inactive: [1] 0.061 | [3] 0.027 | [4] 0.004 | [5] 0.004 | [6] 0.003 | [7] -0.012 | [8] -0.05 | [9] -0.002 | [10] 0.018 | [11] 0.008 | [12] -0.074 | [13] -0.006 | [14] 0.042 | [15] 0.006 | [16] -0.019 | [17] -0.012 | [18] 0.032 | [19] 0.052 | [20] -0.048

COQ9 (UniProt O75208)
Chain of UniProt O75208 (O75208 whole entry, looked up): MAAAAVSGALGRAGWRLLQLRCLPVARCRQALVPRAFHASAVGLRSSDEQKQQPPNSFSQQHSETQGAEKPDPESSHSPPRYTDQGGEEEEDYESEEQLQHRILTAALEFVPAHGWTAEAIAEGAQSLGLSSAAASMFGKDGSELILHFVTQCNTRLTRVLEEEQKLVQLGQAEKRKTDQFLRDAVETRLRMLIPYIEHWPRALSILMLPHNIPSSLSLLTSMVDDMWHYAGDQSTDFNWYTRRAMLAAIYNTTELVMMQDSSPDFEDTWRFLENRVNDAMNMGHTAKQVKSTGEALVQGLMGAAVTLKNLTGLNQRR
inactive: [1] 0.02 | [2] -0.067 | [3] 0.03 | [4] -0.064 | [5] -0.043 | [6] -0.029 | [7] 0.009 | [8] 0.032 | [9] -0.079 | [10] -0.055 | [11] -0.124 | [12] 0.074 | [13] -0.06 | [14] -0.035 | [15] -0.147 | [16] 0.001 | [17] 0.052 | [18] 0.028 | [19] -0.068 | [20] -0.04
